# Source: PubChem BioAssay (National Center for Advancing Translational Sciences (NCATS))
# D1 ag: activates the human D1 dopamine receptor | 1% of 360,000 active | activation, % at 2 µM | HEK293 T-REx D1 cells, calcium flux, agonist mode | P21728 | AID 504660; also: 0% is about no effect
#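 Inducible HEK293 T-REx D1 cells, force-coupled to calcium signalling, were plated at 4000 cells/well with tetracycline and held overnight at 30 C. After no-wash calcium dye loading, compound-evoked calcium rise over 180 s flagged agonists.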
# D1 potentiator: human D1 dopamine receptor positive modulation | P21728 | HEK293 TREx D1 cells, calcium flux, dopamine EC20 potentiation | 0.036% of 360,000 active | AID 504651 | potentiation, % at 10 µM; in the data active = potentiation above about 30%; also: 0% is about no effect
# D1 antagonist: human D1 dopamine receptor antagonism; 3.2% of 360,000 active; AID 504652; P21728; activity change, negative = inhibition, % at 10 µM; HEK293 TREx D1 cells, calcium flux, dopamine EC80; stronger effect = lower value; in the data active = activity change below about -30%; also: % is scaled to controls: 0 for no effect and ±100 for the full control effect
#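 After overnight tetracycline induction at 30 C, force-coupled D1 HEK293 cells took up a no-wash calcium dye at room temperature. Compounds were added and monitored 180 s, and the response to EC80 dopamine was then recorded.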
# TRHR ag: agonists of human TRH receptor | AID 493084 | P34981 | TRHR cells, calcium flux fluo-8, FDSS agonist mode | 0.18% of 360,000 active | activation, % at 2 µM; also: 0% is about no effect
# Target sequence (P34981 whole entry, looked up): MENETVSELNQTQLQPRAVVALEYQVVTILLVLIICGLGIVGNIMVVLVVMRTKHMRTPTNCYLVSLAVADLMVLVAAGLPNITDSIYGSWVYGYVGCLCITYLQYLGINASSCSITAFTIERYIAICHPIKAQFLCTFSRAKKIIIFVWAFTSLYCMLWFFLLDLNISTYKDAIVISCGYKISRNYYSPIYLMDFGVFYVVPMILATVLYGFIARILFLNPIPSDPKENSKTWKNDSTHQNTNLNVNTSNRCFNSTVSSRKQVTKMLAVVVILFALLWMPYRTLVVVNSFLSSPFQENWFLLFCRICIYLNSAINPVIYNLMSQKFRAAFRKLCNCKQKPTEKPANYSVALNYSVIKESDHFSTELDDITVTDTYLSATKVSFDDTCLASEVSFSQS
#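 Fluo-8-loaded TRHR cells; 10 s baseline, compound added, kinetic Ca2+ fluorescence read 1/s, agonist mode.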
# TRHR PAM: TRH receptor (human) allosteric enhancement. TRHR cells, fluo-8 calcium fluorescence, EC20 TRH enhancement. P34981. enhancement, % at 2 µM. 0.66% of 360,000 active; in the data active = enhancement above about 30%; also: 0% is about no effect
#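 TRHR-expressing cells loaded with fluo-8 calcium dye were read kinetically (ex 480/em 530) during compound addition, then stimulated with an EC20 of TRH (10 nM final). Enhancement of the Gq-mediated intracellular calcium response was scored.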
# The depositor's hits bear a star; x = no result given. Hits are enriched below; roughly 4.6% of the tested compounds scored in any of these assays. Rule as the data show it, unless noted: active = activation above about 30%; inactive = the rest.
SMILES,D1 ag,D1 potentiator,D1 antagonist,TRHR ag,TRHR PAM
CN(C)C(CNC(=O)c1cccc(S(=O)(=O)Nc2ccccc2Cl)c1)c1ccco1 (configuration not stated),2,4,-10,0,7
Cn1nc(C(F)(F)F)c(CNC(=O)C(C)(C)CCl)c1N1CCOCC1,0,3,0,0,9
Cc1ccc(-c2nc(C)c(CCNC(=O)C(=O)Nc3ccc4c(c3)OCCO4)s2)cc1,4,-4,-4,0,1
O=C(Nc1ccccc1F)c1cnc(N2CCCCC2)c2ccccc12,0,-2,16,0,2
COc1cccc(CNC(=O)COCc2cc(-c3ccc4c(c3)OCO4)on2)c1,1,-3,1,0,3
CCOC(=O)c1[nH]c(C)c(CCC(=O)Nc2cc(Cl)c(OC)cc2OC)c1C,1,-3,-8,-1,4
CCc1ccc(NC(=O)c2ccc(S(=O)(=O)NCc3cccnc3)cc2)cc1,10,x,-34*,1,11
COCCN1C(=O)/C(=C/c2ccc(N3CCCC3)cc2)SC1=S,258*,0,-1,44*,-5
Cc1nc2ccc([N+](=O)[O-])cc2c(=O)n1Cc1ccc([N+](=O)[O-])cc1,5,-6,-62*,0,-20
CN(C(=O)CN1C(=O)NC2(CCc3ccccc32)C1=O)C1CCS(=O)(=O)C1 (configuration not stated),-2,0,-31*,-1,-2
CN(C)c1ccnc(Oc2ccc(Cl)cc2)c1C#N,21,-10,8,0,5
CC(=O)OC1COC(OC2C(O)C(C)OC(OC3C(OC4CCC5(C)C(CCC6(C)C5CC=C5C7CC(C)(C)CCC7(C(=O)O)CCC56C)C4(C)CO)OCC(O)C3O)C2O)C(O)C1OC(C)=O (configuration not stated),323*,26,187,16,-10
CC(=O)c1cccc(NC(=O)C(C)OC(=O)Cc2n[nH]c(=O)c3ccccc23)c1 (configuration not stated),0,-9,-34*,0,-1
COc1ccccc1NC(=O)CCn1c(=S)oc2ccccc21,2,-8,4,-1,19
Cc1cccc(NC(=O)c2ccc(F)c(S(=O)(=O)NCc3ccc4c(c3)OCO4)c2)c1,0,-1,-8,0,-5
COc1ccc(/C=C/C(=O)C2CC2)cc1Cn1nc(C)c([N+](=O)[O-])c1C,1,1,-3,-1,38*
CCOc1ccccc1CNC(=O)c1ccc(CS(=O)Cc2cccc(Cl)c2)o1 (configuration not stated),1,0,-1,0,-4
CN1CCc2ccccc2Cc2[nH]c3ccccc3c2CC1,-1,-7,-107*,0,1
COc1ccccc1Nc1nc2c(S(=O)(=O)c3ccc(C(C)C)cc3)nnn2c2ccsc12,4,-5,4,0,37*
N#C/C(=C\c1c[nH]c2ccccc12)C(=O)Nc1ncc(Cc2ccc(Cl)cc2Cl)s1,35*,-6,5,-1,21
N#CC1=C(N)Oc2cc(O)c(Cl)cc2C1c1ccccc1F (configuration not stated),166*,15,0,55*,8
CC12CCC(=O)N1C(C(=O)N1CCN(c3cccc(Cl)c3)CC1)CS2 (configuration not stated),9,x,-61*,0,-16
O=C(Cn1cnc2ccccc2c1=O)c1ccc(Cl)cc1,2,-3,-42*,-1,-7
COc1cccc(CNC(=O)c2ccc(CNS(=O)(=O)c3ccc(C)cc3)cc2)c1,-5,1,2,-1,-1
O=c1ccc(OCCOc2ccccc2)nn1-c1ccccc1,3,-5,-3,0,-2
SMILES,D1 ag,D1 potentiator,D1 antagonist,TRHR ag,TRHR PAM
O=C(Nc1ccc(F)c(F)c1)NC1CCCCC1,18,-6,-32*,1,0
Cc1cnc(C(=O)OCC(=O)Nc2cc(-c3ccccc3)nn2-c2ccccc2)cn1,1,2,5,0,32*
CCOc1cccc2sc(N(CCCN(C)C)C(=O)c3ccc(S(=O)(=O)N(CC)Cc4ccccc4)cc3)nc12,33*,-2,-45*,1,1
Cc1cc(=O)oc2c3c(cc(OCC(=O)NCc4ccccc4)c12)OC(C)(C)CC3,2,-6,-32*,2,-12
CC(=O)c1ccc(N2C(=O)N(Cc3cccc(C(F)(F)F)c3)c3ccccc3S2(=O)=O)cc1,5,-3,5,0,3
N#CC(C#N)=C1C=CC=CN1/C(=C\c1ccco1)C(=O)c1ccc(Br)cc1,5,-11,-48*,0,3
CSc1cccc(NC(=O)CCCOc2ccc(Cl)cc2C)c1,6,-3,0,1,5
CCOc1ccc(NC(=O)CSc2nnc(Cn3cnc([N+](=O)[O-])n3)n2CC)cc1,2,-14,-38*,0,1
Cc1ccc(CNC(=O)c2cccc3c2C(=O)c2ccc(N4CCOCC4)cc2S3(=O)=O)cc1,49*,-3,x,2,3
CC(=O)c1c(C)[nH]c(C2=NNC(=NC(C)(C)C)SC2)c1C,2,-8,-33*,1,0
COc1ccc(Cl)cc1NC(=O)CNc1ccccc1N1CCOCC1,3,-6,-35*,0,0
CCOc1ccc(-c2cc(NC(=O)c3c(F)cccc3F)c(C(=O)O)s2)cc1,0,-8,-49*,0,-1
O=C(C1=C[C@@H](c2ccccc2)C[C@@H](OCCCCO)O1)N1CCOCC1,-5,-3,-37*,0,2
COc1ccc(C2C=C(c3ccc(C)cc3)Nc3ncnn32)cc1 (configuration not stated),-1,-1,4,-1,10
COc1ccc(NC(=O)CC2C(=O)N(c3ccc(C)cc3)C(=O)N2Cc2cccnc2)cc1 (configuration not stated),3,-1,6,0,1
Cc1ccc(NC(=O)CN2C(=O)CCc3ccccc32)cc1C,2,0,-5,0,12
CN(C(=O)c1ccccc1C(=O)OCC(=O)NCc1ccccc1)C1CCCCC1,1,-3,-35*,0,3
CC(=O)Nc1ccc(S(=O)(=O)Nc2ccc(C(=O)NCC(=O)O)cc2)cc1,2,-3,-66*,1,7
CC(C)Cc1nnc(NC(=O)Cc2ccc([N+](=O)[O-])cc2)s1,31*,14,-5,3,7
CCOC(=O)Cn1c(=O)c2c(nc(N3CCOCC3)n2Cc2ccccc2)n(C)c1=O,-1,1,2,1,16
COc1ccc(OC)c(CCNC(=O)c2cc3c(s2)-c2c(C)cccc2OC3)c1,2,0,-4,0,7
NC(=O)CSc1nc2c(sc(=S)n2-c2ccccc2)c(=O)[nH]1,0,0,-38*,0,7
COC(=O)c1ccc(C)c(N(CCO)CCO)c1,1,-7,-43*,0,2
